# Data as given in PubChem BioAssay (Tox21).
# Results filed as inconclusive are left out. Entries that show only a call come without a potency. Activity calls are given as the source filed them. Calls come from the whole dose curve; as a rule, active = well fitted inhibition curve with a large enough effect in the signal ratio in the repeat runs (not every such curve was filed as active); inconclusive = weak or mixed curves, or effect the other way; inactive = no such curve, though single readings can be large or run the other way; the % refers to the signal ratio.
# Target: Peroxisome proliferator-activated receptor delta (Homo sapiens) (UniProt Q03181)
# Sequence (Q03181 whole entry, looked up): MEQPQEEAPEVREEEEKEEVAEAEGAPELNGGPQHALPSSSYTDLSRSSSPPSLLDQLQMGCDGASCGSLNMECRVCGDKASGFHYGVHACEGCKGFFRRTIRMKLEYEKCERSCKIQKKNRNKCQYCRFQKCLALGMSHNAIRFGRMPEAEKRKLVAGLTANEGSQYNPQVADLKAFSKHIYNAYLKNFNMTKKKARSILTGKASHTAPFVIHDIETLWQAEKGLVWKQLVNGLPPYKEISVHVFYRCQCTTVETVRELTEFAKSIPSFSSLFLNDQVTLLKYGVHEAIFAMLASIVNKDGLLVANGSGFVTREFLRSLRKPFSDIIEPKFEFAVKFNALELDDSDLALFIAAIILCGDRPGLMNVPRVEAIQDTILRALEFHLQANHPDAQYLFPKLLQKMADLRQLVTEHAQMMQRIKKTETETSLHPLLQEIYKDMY
# Assay: qHTS assay to identify small molecule antagonists of the peroxisome proliferator-activated receptor delta (PPARd) signaling pathway (AID 743215);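 note: cells stimulated with agonist L165041 at 300 nM final during compound exposure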
# Conditions: HEK293H PPARd-UAS-bla, beta-lactamase FRET ratio, antagonist, 17 h; series mostly up to 62 µM
# Excerpt: U.S. Tox21 Program National Center for Advancing Translational Sciences [NCATS] NIH Chemical Genomics Center [NCGC] U.S. Environmental Protection Agency [EPA] National Institutes of Environmental Health Sciences [NIEHS] National Toxicology Program [NTP] U.S. Food and Drug Administration [FDA] Tox21 Assay Overview: The peroxisome proliferator-activated receptors (PPARs) are lipid-activated transcription factors of the nuclear receptor superfamily with three distinct subtypes namely PPAR alpha, PPAR delta (PPARd) and PPAR gamma. All these subtypes heterodimerizes with Retinoid X receptor (RXR) and have different physiological functions. […] To identify the compounds that inhibit PPAR-delta signaling, GeneBLAzer PPAR delta UAS-bla HEK293H cell line (Invitrogen, Carlsbad, CA, USA) containing a beta-lactamase reporter gene under the control of an Upstream Activator Sequence (UAS) was used to screen the Tox21 compound library.
# Tox21 Assay Protocol Summary: PPARd-bla cells were dispensed at 3000 cells/5uL/well in 1536-well black wall/clear bottom plates using a Multidrop Combi (Thermo Fisher Scientific, Waltham, MA) dispenser. After the assay plates were incubated at 37 C and 5% CO2 for 5 h, 23 nL of compounds dissolved in DMSO, positive controls or DMSO only was transferred to the assay plate by a Pintool station (Kalypsys, San Diego, CA), followed by addition of 1ul L165041 (300 nM, final concentration in the wells). The assay plates were incubated at 37 C for 17 h, and then 1 uL of LiveBLAzerTM B/G FRET substrate was added using a Bioraptr Flying Reagent Dispenser (FRD) workstation (Beckman Coulter, Indianapolis, IN, USA). The assay plates were incubated at room temperature for 2 h and fluorescence intensity was measured by an Envision plate reader (PerkinElmer, Shelton, CT).
# Potency is the fitted concentration of half-maximal effect.
row,SMILES,Potency
1,C=CC(=O)OCCn1c(=O)n(CCOC(=O)C=C)c(=O)n(CCOC(=O)C=C)c1=O,13.8 µM (active)
2,CCC1=C[C@@H]2CN(C1)Cc1c([nH]c3ccccc13)[C@@](C(=O)OC)(c1cc3c(cc1OC)N(C)[C@H]1[C@@](O)(C(=O)OC)[C@H](OC(C)=O)[C@]4(CC)C=CCN5CC[C@]31[C@@H]54)C2,inactive
3,CSc1cnc(C)cn1,inactive
4,C=CC(=O)OCC(CO)(COCC(COC(=O)C=C)(COC(=O)C=C)COC(=O)C=C)COC(=O)C=C,4.31 µM (active)
5,Cc1c(C)c2c(c(C)c1O)CCC(C)(COc1ccc(CC3SC(=O)NC3=O)cc1)O2 (stereo not given),inactive
6,C[C@H](CCC(=O)O)[C@H]1CC[C@H]2[C@@H]3CC[C@@H]4C[C@H](O)CC[C@]4(C)[C@H]3CC[C@]12C,inactive
7,ON=C1CCCC1,inactive
8,C[n+]1cc2c3c(ccc2c2ccc4cc5c(cc4c21)OCO5)OCO3,2.59 µM (active)
9,Oc1ccc2c(c1)-c1ccccc1C2,inactive
10,N#CC1(c2ccc(F)cc2)CCC(=O)CC1,inactive
11,CNCc1cc(F)ccc1Oc1ccc(Cl)c(Cl)c1,inactive
12,Oc1ccc2cc(SSc3ccc4cc(O)ccc4c3)ccc2c1,17.4 µM (active)
13,Cc1cc(CCN2CCN(c3nsc4ccccc34)CC2)cc2c1NC(=O)CC2(C)C,19.5 µM (active)
14,CCCCN1CCCC[C@H]1C(=O)Nc1c(C)cccc1C,inactive
15,CCCN(CCC)C(=O)C(CCC(=O)OCCCN1CCN(CCOC(=O)Cc2c(C)n(C(=O)c3ccc(Cl)cc3)c3ccc(OC)cc23)CC1)NC(=O)c1ccccc1 (stereo not given),26.6 µM (active)
16,Cc1cccc(S(=O)(=O)O)c1C,inactive
17,NNc1nc(-c2ccc(N)cc2)cs1,inactive
18,CC(=O)SC[C@@H](Cc1ccccc1)C(=O)NCC(=O)OCc1ccccc1,inactive
19,CCOc1ccc2nc3cc(N)ccc3c(N)c2c1,inactive
20,O=C(NO)C1(NS(=O)(=O)c2ccc(Oc3ccc(F)cc3)cc2)CCOCC1,inactive

row,SMILES,Potency
1,COC(=O)c1cc(Cl)ccc1OC,inactive
2,NC(=O)N1C(=O)C(C(=O)c2cc(Cl)cs2)c2cc(F)c(Cl)cc21 (stereo not given),13.8 µM (active)
3,Clc1ccc2nsnc2c1NC1=NCCN1,inactive
4,CCCCN(CCCC)C(=O)N(CCCC)CCCC,inactive
5,CC(C)OC(=O)c1cc2c(OCC(O)CNC(C)(C)C)cccc2[nH]1 (stereo not given),inactive
6,O=C(O)c1ccc(Cl)c(Cl)c1,inactive
7,CC(=O)OCC(C)OC(C)=O (stereo not given),inactive
8,O=Cc1cc(O)ccc1Br,inactive
9,CCCCN1C(=O)[C@@H]([C@H](O)C2CCCCC2)NC(=O)C12CCN(Cc1ccc(Oc3ccc(C(=O)O)cc3)cc1)CC2,inactive
10,COC(=O)C1=C(C)NC(C)=C(C(=O)OCCc2ccc(N3CCN(C(c4ccccc4)c4ccccc4)CC3)cc2)C1c1cccc([N+](=O)[O-])c1 (stereo not given),inactive
11,O=C(OCC(COC(=O)c1ccccc1)(COC(=O)c1ccccc1)COC(=O)c1ccccc1)c1ccccc1,inactive
12,CCCCCCCCCCCCCCCC[N+](C)(C)CCN(Cc1ccc(OC)cc1)c1ncccn1,inactive
13,CCC(N)(CO)CO,inactive
14,c1ccc(CSCc2ccccc2)cc1,inactive
15,Cc1ccc(O)c(C(C)(C)C)c1,inactive
16,Clc1ccc(C(Cn2ccnc2)OCc2ccc(Sc3ccccc3)cc2)c(Cl)c1 (stereo not given),inactive
17,NNC(=O)c1cccc(C(=O)NN)c1,inactive
18,CC(C)CCCCCCCCCCCCCCC(=O)O,inactive
19,CCCCCCCCCCCCCC[P+](CCCC)(CCCC)CCCC (tested in a mixture with another compound),inactive
20,CNC(=O)c1ccccc1,inactive
